Inconclusive results are not listed. Entries that show only a call come without a potency. Calls of active or inactive are those of the source. Calls come from the whole dose curve; as a rule, active = well fitted inhibition curve with a large enough effect; inconclusive = small, poorly fitted or top-dose-only effect; inactive = flat fitted curve, though single readings scatter.
Experiment: CHOP2 Reporter Counterscreen Assay for Inhibitors of Ubiquitin-specific Protease USP2a;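 note: activated enterokinase alone at 50 pM in a cell-free format rather than USP2a or CHOP2; nearly all actives have a fitted effect of over 55% in size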
Conditions: purified enterokinase, fluorogenic substrate, 485/531 nm; series mostly up to 38.3 µM
In short: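 Cell-free counterscreen with pre-activated enterokinase alone (50 pM final) in 20mM Tris-HCl pH 8.0, 2mM CaCl2, 2mM beta-mercaptoethanol, 0.05% CHAPS; compound preincubation 30 min RT, reporter substrate 25nM final, fluorescence read after 10 min (Ex 485/Em 531).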
Potency is the fitted concentration of half-maximal effect.

SMILES | Potency
COc1cccc(NC(=O)c2ccccc2-c2nc(-c3cccc(C)c3)no2)c1 | inactive
O=C(NCCOC(=O)c1ccccc1C(=O)OCCNC(=O)c1cccnc1)c1cccnc1 | inactive
Cc1c(N=C/C=C2\N(C)c3ccccc3C2(C)C)c(=O)n(-c2ccccc2)n1C | inactive
O=C1NC[C@@H](c2ccccc2)OC(=O)[C@@H](Cc2ccc(F)cc2)CC/C=C/C[C@@H]1CC(=O)N(CCO)Cc1ccccc1 | inactive
CCOc1ccc(NC(=O)c2cccc(-n3cnnn3)c2)cc1 | inactive
CC1(C)CC(=O)C2=C(C1)N(Cc1ccco1)C(=O)NC2(C(F)(F)F)C(F)(F)F | inactive
O=C(CSc1nc(O)cc(=O)n1-c1ccccc1)NC1CCCCC1 | inactive
O=C1CCCc2nc(N3CCN(c4ccccc4)CC3)ncc21 | inactive
Cc1ccc(C(=O)N(C)CC(=O)Nc2cccc(C)c2C)o1 | inactive
COc1ccc(CN(Cc2cc3cc(C)ccc3[nH]c2=O)C(=O)N(C)C)cc1 | inactive
CCCn1c(NC(=O)c2ccc(Br)cc2)nc2ccccc21 | inactive
CCN(Cc1ccncc1)C(=O)c1cccs1 | inactive
O=C(C[n+]1ccc(-c2cc(C(=O)Nc3cccc(C(F)(F)F)c3)c3ccccc3n2)cc1)c1cccc([N+](=O)[O-])c1 | inactive
COc1cc(C(=O)OC2CCCCC2=O)cc(OC)c1C (stereo not given) | inactive
C/C(=N/NC(=O)c1cc2ccccc2cc1O)C1C(=O)c2ccccc2C1=O | inactive
CCOC(=O)N1CCC(NC(=O)c2ccc(OC)c(CN3CC(=O)N4CCCC4C3=O)c2)CC1 (stereo not given) | inactive
Cc1ccc2[nH]c(=O)c(COC(=O)c3ccccn3)cc2c1 | inactive
Cc1cc(NC(=O)c2cccc(S(=O)(=O)N(C)C)c2)n(-c2ccccn2)n1 | inactive
O=C(CSc1ncccc1-c1nc2ccccc2[nH]1)Nc1ccc2c(c1)OCCO2 | inactive
O=C(Nc1ncccc1Cl)c1cccc(F)c1 | inactive

SMILES | Potency
O=C1c2ccccc2C(=O)N1CCC1=CCCCC1 | inactive
COc1ccc(O)c(-c2cc(-c3ccc(F)cc3)n[nH]2)c1 | inactive
Clc1ccc2c(N/N=C/c3ccc(Br)cc3)ccnc2c1 | 7.94 µM (active)
Oc1ccc(/C=N/NC(=S)N/N=C/c2ccc(O)cc2)cc1 | inactive
CCCCC(OC(=O)c1cc2occc2n1C)C(=O)NCC1CCCO1 (stereo not given) | inactive
Cc1ccc(NC(=O)CSc2nnc(COc3ccc(C#N)cc3)n2-c2ccccc2)cc1C | inactive
CC(=O)Nc1ccc(NC(=O)C2CCCN(S(=O)(=O)c3ccc(Cl)cc3)C2)cc1 (stereo not given) | inactive
CCc1cc2c(=O)c(-n3cnc4ccccc43)coc2cc1O | inactive
Cc1ccc(S(=O)(=O)Nc2cc(C)c(O)c(S(=O)(=O)c3ccc(C)cc3)c2)cc1 | inactive
CC(=O)Nc1ccc(NC(=O)[C@@H](NC(=O)c2cccc(C)c2)C(C)C)cc1 | inactive
O=S(=O)(c1cc(Cl)ccc1Cl)N1CCNCC1 | inactive
c1ccc(-c2nc3nc4ccccc4nc3n2Cc2ccco2)cc1 | inactive
CN(c1ccccc1)S(=O)(=O)c1ccc(Cl)c(C(=O)NCCc2c[nH]c3ccccc23)c1 | inactive
Cc1ccc(-c2nc(N/N=C/c3ccncc3)c3ccccc3n2)cc1 | inactive
CCOC(=O)N1CCN(C(=O)c2cc3c(ccc4ccccc43)oc2=O)CC1 | inactive
c1coc(CNC2CCCCCCC2)c1 | inactive
COc1ccc(CCN2CC(C#N)=C3c4cc(OC)c(OC)cc4CCN3C2)cc1OC | inactive
C/C(CC(=O)N1CCCC1)=N\NC(=O)c1cc2ccccc2cc1O | inactive
Cc1ccc(NC(=O)CSc2nc(O)cc(=O)n2-c2ccc(C)cc2)cc1 | inactive
CC(=O)OCC(=O)Nc1ccc(Cl)cc1Cl | inactive
